# Compound activity from PubChem.
# MLL AF4-AF9 inh: MLL-AF4/AF9 protein interaction inhibition | P42568 | AlphaScreen, biotin-AF4 peptide binding to FLAG-AF9 | inhibition, % at 10 µM | 350,000 compounds, 0.47% hits;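 active = every replicate reaching a set inhibition limit, whatever the replicate mean, cut at about 25% in these data; inconclusive = mean inhibition reaches that limit but some replicates miss it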;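 note: 0% = plate neutral control median and 100% = total signal loss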
# Target sequence (P42568 whole entry, looked up): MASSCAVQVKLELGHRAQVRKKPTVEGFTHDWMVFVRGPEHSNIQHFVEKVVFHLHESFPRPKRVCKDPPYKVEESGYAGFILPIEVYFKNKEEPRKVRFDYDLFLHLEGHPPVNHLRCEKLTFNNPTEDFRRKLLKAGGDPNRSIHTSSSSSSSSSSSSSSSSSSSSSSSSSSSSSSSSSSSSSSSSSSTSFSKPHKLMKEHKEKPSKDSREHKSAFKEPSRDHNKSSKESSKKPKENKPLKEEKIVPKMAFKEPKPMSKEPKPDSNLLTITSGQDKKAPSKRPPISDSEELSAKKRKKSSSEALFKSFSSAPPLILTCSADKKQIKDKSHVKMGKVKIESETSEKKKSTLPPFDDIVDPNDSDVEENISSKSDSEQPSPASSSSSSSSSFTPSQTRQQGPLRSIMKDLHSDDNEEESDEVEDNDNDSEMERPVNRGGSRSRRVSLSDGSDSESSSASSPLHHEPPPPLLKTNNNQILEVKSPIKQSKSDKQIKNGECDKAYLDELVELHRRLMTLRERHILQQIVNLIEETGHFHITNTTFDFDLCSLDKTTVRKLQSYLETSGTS
# dFosB act: mouse delta FosB homodimer activation | P13346 | 340,000 compounds, 0.99% hits | purified delta FosB, TAMRA-CDK5 oligo fluorescence polarization; percent of positive-control signal above neutral wells | activation, % at 25 µM;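 active = mean activation above about 17%, with every replicate also reaching it, limit read from the data, passing the limit was not always enough; inconclusive = only one of the two conditions met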
# DENV2 CPE: DENV2-induced cell death inhibition. AID 651640. CPE inhibition, % at 9.99 µM. 350,000 compounds, 1.7% hits. DENV2-infected cells, cytopathic effect rescue, plate reader; in the data active = CPE inhibition above about 20%, passing the limit was not always enough; inconclusive = no clear call, values can overlap the other calls; tested in BHK-21 cells;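 note: 0% = median of neutral control wells and 100% = median of positive control wells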
# RAD54 branch: inhibitors of human RAD54 branch migration | Q92698 | RAD54 Holliday junction branch migration, FAM/BHQ fluorescence | inhibition, % at 10.4 µM | 360,000 compounds, 0.14% hits | AID 602329;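 active = mean normalized replicate activity at least 40 and at least half of replicates scoring 40 or more; inconclusive = only one of the two criteria met; inactive = mean below 40 and under half of replicates reaching 40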;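 note: 0% = median of neutral control wells and 100% = median of positive control wells; inhibitors cause a drop in the FAM fluorescence signal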
# GSIS activator: primary screen for activators of insulin secretion dependent on glucose, INS-1E cells, GLuc reporter luminescence; 370,000 compounds, 0.61% hits; activation, % at 16.6 µM; INS-1E GLuc reporter insulin secretion, 2-3 h;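 active = lowest replicate activation of at least 40%, so every replicate reaches that level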;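 note: 0% = median of neutral control wells and 100% = median of IBMX positive control wells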
# RAD52 anneal inh: blocks human RAD52 DNA annealing | AID 651710 | P43351 | 360,000 compounds, 0.46% hits | recombinant RAD52 DNA annealing, FRET fluorescence | inhibition, % at 18.7 µM;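 active = every replicate showing at least 50% inhibition; inconclusive = mean inhibition at least 50% but not in every replicate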
# An asterisk follows results filed as active; ? = inconclusive; · = not tested or not shown; ! = not active in a repeat. Hits are enriched below; roughly 3.1% of the tested compounds scored in any of these assays.
SMILES,MLL AF4-AF9 inh,dFosB act,DENV2 CPE,RAD54 branch,GSIS activator,RAD52 anneal inh
NC(=O)COC(=O)c1cccnc1Nc1ccccc1F,-2,6,-13,-8,36,-9
O=C(CC1CC1)N1CC(=O)N2[C@@H](CO)[C@@H](c3ccc(C#Cc4cccc(F)c4)cc3)[C@@H]2C1,-3,·,29*,·,-16,3
CO[C@@H]1CN(C)C(=O)c2ccc(NS(C)(=O)=O)cc2OC[C@H](C)N(CC2CCOCC2)C[C@H]1C,-4,·,-2,0,11,-2
CCCCN1C(Nc2ccccc2)=NC[C@@H]1Cc1ccccc1,4,-12,22*,-9,-2,-3
O=C(OCC12CC3CC(CC(C3)C1)C2)c1ccc(NCc2cc(O)ccc2O)cc1,?,-4,0,·,157*,-11
COc1ccc2c3c(n(C)c2c1)[C@H](CO)NCC31CN(Cc2ccc(F)cc2)C1,36*,·,-1,·,2,62*
CN1CCN(C(=O)C2=C[C@@H](C3CC3)C[C@@H](OCCCCO)O2)CC1,-2,·,-3,4,·,10
COc1ccccc1-n1nnnc1SCC(=O)NCC1(N2CCOCC2)CCCCC1,27*,2,0,-1,16,-17
O=C(NN1C(=O)C2C3C=CC(O3)C2C1=O)c1cccc(Br)c1 (stereo unspecified),-17,4,5,-5,78*,0
C/C(=N\NC(=O)c1ccc(CSc2cccc3cccnc23)cc1)C1CCCCC1,-3,9,102*,·,3,-11
C[C@H](CO)N1C[C@H](C)[C@@H](CN(C)Cc2ccc(F)cc2)Oc2ncc(-c3cccc(C#N)c3)cc2C1=O,4,·,2,4,·,17
COc1ccc(NC(=O)Nc2ccc3c(c2)C(=O)N([C@H](C)CO)C[C@H](C)[C@@H](CN(C)S(=O)(=O)c2ccc(OC)cc2)O3)cc1,4,7,26*!,4,0,-12
CN(C)CCNC(=O)c1[nH]c(C(F)(F)F)nc1-c1ccccc1,-1,·,0,-11,-6,-17
C[C@@H]1CCCCO[C@H](CN(C)C(=O)Nc2ccc(C(F)(F)F)cc2)[C@H](C)CN([C@@H](C)CO)C(=O)c2cc(NS(=O)(=O)c3ccccc3)ccc2O1,0,·,40*,-2,7,-19
Cc1noc(C)c1S(=O)(=O)N(C)C[C@H]1OCc2ccccc2-c2ccccc2C(=O)N([C@@H](C)CO)C[C@@H]1C,·,·,·,·,11,·
Cc1cc(N2CCN(c3ncccn3)CC2)nc2c(C)cccc12,41*,0,3,1,13,-10
CCOC(=O)N1CCN(S(=O)(=O)c2ccc(C(=O)N(CCN(C)C)c3nc4ccc(CC)cc4s3)cc2)CC1,0,12,?,-2,12,0
Cc1ccc(S(=O)(=O)NCC[C@@H]2CC[C@H](NS(=O)(=O)c3ccccc3Cl)[C@H](CO)O2)cc1,-1,·,14,2,-15,0
Cc1ccccc1N(C(=O)c1ccco1)C(C(=O)NC1CCCC1)c1cccnc1 (stereo unspecified),-1,-2,-1,16,-4,-8
Cc1noc(C)c1NC(=O)N(C)C[C@@H]1OCCCC[C@@H](C)Oc2ccc(NS(=O)(=O)c3ccc(F)cc3)cc2C(=O)N([C@H](C)CO)C[C@H]1C,5,·,-1,0,1,7
O=C(NCc1ccc2c(c1)OCO2)c1cc2n(n1)C(C(F)(F)F)CC(c1ccc3c(c1)OCO3)N2 (stereo unspecified),·,21*,·,3,-20,·
CN(C)c1cncc(C(=O)O)c1,1,6,0,·,63*,-3
CC(C)NC(=O)N(C)C[C@H]1Oc2ccc(NC(=O)Cc3ccccc3)cc2CC(=O)N([C@H](C)CO)C[C@H]1C,-3,·,-7,-2,4,-3
C[C@@H]1CN([C@H](C)CO)C(=O)Cc2cc(NS(=O)(=O)c3cccs3)ccc2O[C@H]1CN(C)C(=O)Nc1ccccc1,-4,·,-1,3,-1,-7
CN(C)CCCN(C(=O)c1ccc2c(c1)CCCC2)c1nc2ccc(Cl)cc2s1,27*,6,5,·,102,42
SMILES,MLL AF4-AF9 inh,dFosB act,DENV2 CPE,RAD54 branch,GSIS activator,RAD52 anneal inh
CN(C)C(=O)c1ccc(-c2ccccc2[C@@H]2[C@@H](C#N)N(C(=O)C3CC3)[C@@H]2CO)cc1,-14,·,40*,·,3,3
C[C@@H]1CN([C@@H](C)CO)C(=O)c2cc(NS(=O)(=O)c3ccc(F)cc3)ccc2O[C@@H]1CN(C)C(=O)Nc1ccccc1,0,·,36*,1,-9,-23
COc1ccc(CN(C)C[C@@H]2OCCCC[C@H](C)Oc3ccc(NS(=O)(=O)c4ccc(F)cc4)cc3C(=O)N([C@@H](C)CO)C[C@H]2C)cc1,3,·,59*,-1,-18,27
COCCn1c(C)cc(C(=O)CSc2nc3ccccc3c(=O)n2Cc2ccco2)c1C,0,-2,23*,-5,15,-9
O=S(=O)(N[C@@H]1CC[C@@H](CCn2cc(-c3cccc(F)c3)nn2)O[C@@H]1CO)c1ccc(Cl)cc1,-1,·,4,5,-8,-12
COc1ccc(CCN(C)C(=O)COc2ccc(C(=O)c3ccccc3)cc2)cc1OC,2,-6,7,5,7,-7
N#C/C(=N/Nc1ccc(OC(F)(F)F)cc1)C(N)=S,9,5,-9,·,-6,-5
C[C@@H](NC(=O)[C@H]1[C@H](CO)[C@H]2Cn3c(cccc3=O)[C@@H]1N2Cc1ccccc1)c1ccccc1,-3,·,-2,2,6,9
CC(=O)N1[C@H](CO)[C@H](c2ccc(-c3ccc(C#N)cc3)cc2)C12CN(C(=O)C1CC1)C2,-2,·,62*,·,1,-1
CN(C)c1ccc(-c2cc3ccccc3c(=O)o2)cc1,-2,-3,114*,11,3,-26
Clc1ccc2oc(-c3ccccc3)cc(=NCCCN3CCOCC3)c2c1,-5,-9,3,·,-8,33
COC(=O)C1=C(C)N(Cc2cccc(C(F)(F)F)c2)C(=NCc2ccccc2C(F)(F)F)NC1c1ccccc1C(F)(F)F (stereo unspecified),·,·,-12,·,-40,1
C[C@H](CO)N1C[C@H](C)[C@H](CN(C)C(=O)Nc2cccc3ccccc23)Oc2c(NC(=O)c3cnccn3)cccc2C1=O,-5,·,-2,-4,19,12
C[C@H]1CN([C@@H](C)CO)C(=O)c2cc(NC(=O)Nc3cccc4ccccc34)ccc2O[C@H]1CN(C)C(=O)Nc1ccc(C(F)(F)F)cc1,2,·,-6,-1,-8,-9
Cc1cccc(S(=O)(=O)N(C)C[C@H]2OCc3cn(nn3)CCCC(=O)N([C@@H](C)CO)C[C@@H]2C)c1,-3,·,47*!,-6,4,7
